MITF primary = blocks human microphthalmia-associated transcription factor | 650,000 tested, 0.91% active | AID 1259374 | O75030 | inhibition, % at 2.6 µM | AlphaScreen MITF homodimerization, bead proximity signal; in the data active means inhibition above about 50%;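 further: 0% = vehicle wells with protein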
TEAD-YAP block = TEAD-YAP interaction inhibition; HEK-TIYL cells, TEAD-Gal4/YAP UAS-luciferase luminescence; inhibition, % at 9.12 µM; 640,000 tested, 1.4% active; in the data active means inhibition above about 32%;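 further: 0% = median of test compound wells and 100% = reference inhibitor wells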
FBW7 act = activators of human E3 ligase FBW7 | Q969H0 | AlphaScreen FBW7–phospho-cyclin E peptide binding, activator screen | normalized activity (activation), % at 26.1 µM | 650,000 tested, 0.13% active; in the data active means normalized activity above about 1.9%;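 further: purified mutant Fbw7 with reduced substrate affinity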
GPR151 ag = activators of human GPR151 | activation, % at 11.2 µM | PathHunter beta-arrestin GPR151 cells, luminescence | 650,000 tested, 1% active | AID 1508602 | Q8TDV0; in the data active means activation above about 4.9%;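 further: 0% = median of compound wells and 100% = cells with positive control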
GPR151 confirm = human GPR151 activation, confirmation screen. activation, % at 11.2 µM. 6,700 tested, under 10 active. GPR151 PathHunter beta-arrestin cells, luminescence, 90 min; % of EA-reagent control over plate median. shares compounds with GPR151 ag;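 active means mean percent activation across replicates above the confirmation screen cutoff of 4.91%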
GPR119 ag = counter-screen for GPR151 activators: effect on human GPR119 | shares compounds with GPR151 ag | GPR119 PathHunter beta-arrestin cells, luminescence, 90 min; 0 = compound-well median, 100 = enzyme-acceptor control | activation, % at 11.2 µM | 6,700 tested, 0.3% active | AID 1508611;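 active means mean percent activation in the counterscreen above 29.09%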;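 further: counterscreen on off-target GPR119 to flag nonselective hits from the GPR151 activator screen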
Target sequence (Q8TDV5 whole entry, looked up): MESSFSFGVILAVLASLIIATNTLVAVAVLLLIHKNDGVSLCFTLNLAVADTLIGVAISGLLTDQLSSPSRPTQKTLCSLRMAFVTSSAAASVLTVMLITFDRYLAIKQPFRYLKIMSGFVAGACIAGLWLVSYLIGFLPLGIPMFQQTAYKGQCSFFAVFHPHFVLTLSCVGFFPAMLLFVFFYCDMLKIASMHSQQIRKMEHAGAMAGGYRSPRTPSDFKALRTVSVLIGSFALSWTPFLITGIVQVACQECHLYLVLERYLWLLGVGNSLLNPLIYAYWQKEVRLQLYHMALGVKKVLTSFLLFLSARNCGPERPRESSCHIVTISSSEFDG
* hit, by the source's call; nt = no result shown; ! = not confirmed by another sample. Shown are actives, neighbours in structure and some others; about 3.5% of the full set was active somewhere.

SMILES	MITF primary	TEAD-YAP block	FBW7 act	GPR151 ag	GPR151 confirm	GPR119 ag
C[C@@H](Nc1nc(-c2cccc3cccnc23)cnc1N)c1ccccc1	6	16	0	0	nt	nt
CCOc1c(C)cnc2c1c(=O)n(CC(=O)Nc1ccc(CC)cc1)c(=O)n2C	4	-1	0	1	nt	nt
Cc1[nH]c2ccccc2c1C(=O)CN(C)C	-9	-10	0	-1	nt	nt
COc1ccc(O)c(/C=N/NC(=O)c2ccncc2)c1	20	24	-1	1	nt	nt
CCCOc1ccc(/C(O)=C2/C(=O)C(=O)N(CCCN(C)C)C2c2ccc(F)cc2)c(C)c1 (stereo not drawn)	-4	2	0	5.3*	-1	0
Cc1cc(OCCCN2CCOCC2)ccc1C(C)C	18	-17	0	-1	nt	nt
COC(=O)c1ccc(NC(=O)C2CC(=O)N(Cc3ccc4c(c3)OCO4)C(=Nc3cccc(C(F)(F)F)c3)S2)cc1 (stereo not drawn)	7	-1	0	6.4*	1	3
O=C(Nc1ncc(Cc2ccc(Cl)cc2Cl)s1)c1ccc(Cl)cc1	-12	-4	0	5.7*	1	-6
CCCCOC(=O)C1=C(C)NC(=O)NC1c1ccc(OCCC)cc1 (stereo not drawn)	5	20	0	0	nt	nt
Cc1cc(NC2CCN(Cc3ccccc3)CC2)nc(-c2cccs2)n1	10	7	0	2	nt	nt
O=C(Nc1nc(-c2ccccc2)cs1)c1ncn[nH]1	47	-19	-1	0	nt	nt
O=Cc1cccc(-c2ccc(OCCN3CCOCC3)nc2)c1	-2	-67	0	0	nt	nt
CC1(C)Cc2c(C#N)c(N3CCCC3)nc(-c3ccco3)c2CO1	-4	0	0	12*	1	4
COC(=O)CC1(O)c2ccccc2C(=O)N1Cc1ccccc1 (stereo not drawn)	12	7	0	1	nt	nt
O=C(NC(=S)Nc1ncccc1O)c1ccccc1Br	-4	-85	0	7.6*	0	-8
C/C(=N\NC(=O)c1cc2c(s1)CCCC2)c1ccccc1O	-11	-14	0	0	nt	nt
N#Cc1cccc(C(=O)NC2CCCC2)c1	-3	10	0	5.2*	3	5
CC(=O)NC1=NC(=O)/C(=C/c2ccc(-c3ccc(C)c(Cl)c3)o2)S1	-6	-1	0	5.3*	1	7
CSc1nc2ccsc2c(=O)n1Cc1ccc(C)cc1	10	6	-1	-1	nt	nt
O=C(O)CCCc1c[nH]c2ccccc12	7	-6	0	5.0*!	0	3
Clc1ccccc1Nc1ncnc2ccc(Br)cc12	7	-5	0	0	nt	nt
Cc1ccccc1C(=O)NNC(=O)COc1cc(C)c(Cl)c(C)c1	2	9	0	1	nt	nt
Cc1ccc(C(=O)Nc2ccc(C(=O)CN3C(=O)CSC3=O)cc2)cc1	24	-2	0	5.8*	-1	-4
C[C@@H]1CN(Cc2ccc3c(c2)CN(Cc2ccc4c(c2)CCO4)CCO3)C[C@H](C)O1	-1	-13	0	6.5*	0	4
O=C1CCCN1CCCNc1nc(NCCN2CCOCC2)c2ncn(CCN3CCCC3=O)c2n1	2	-9	0	6.4*	0	-11
SMILES	MITF primary	TEAD-YAP block	FBW7 act	GPR151 ag	GPR151 confirm	GPR119 ag
COC(=O)c1ccc(/C=C2\NC(=S)N(c3ccc(OC)cc3)C2=O)cc1	5	12	0	6.7*	0	2
Cn1nccc1Nc1nc(C(=O)NCc2ccccc2)cs1	5	-3	0	-1	nt	nt
CCN(C(=O)CN1C(=O)C(=O)c2ccccc21)c1ccccc1	-2	5	0	0	nt	nt
COc1ccc(CCn2ccc(-c3sc(NCc4ccco4)nc3C)n2)cc1	-2	2	0	8.0*	0	0
CC(=O)Nc1ccc(NC(=O)c2ccc3nc(-c4ccc(C(=O)NC5CC5)cc4)sc3c2)cc1	2	10	0	11*	0	3
O=C(Nc1cnc2ccccc2c1)c1cccs1	1	13	0	-3	nt	nt
CC(C)(C)NC(=O)CN(Cc1ccccc1Cl)C(=O)c1csnn1	5	5	1	0	nt	nt
Cc1nn(-c2ccc(Cl)cc2)c2sc(C(=O)Nc3ccc(C(N)=O)cc3)cc12	3	10	0	6.7*	1	3
C=CCOc1ccccc1C(c1c(C)[nH][nH]c1=O)c1c(C)[nH][nH]c1=O	7	5	-1	9.5*	0	-8
COc1ccc2c(c1)CCC(C)N2C(=O)Nc1ccc(OC)c(OC)c1 (stereo not drawn)	11	1	0	1	nt	nt
COc1ccccc1NC(=S)c1ccccn1	18	-38	0	1	nt	nt
CCOC(=O)c1cccc(C(=O)Nc2ccccc2C(=O)OC)n1	21	1	0	-2	nt	nt
Clc1cccc(-n2cc(-c3ccccc3)c3c(N4CCN(c5ccccc5Cl)CC4)ncnc32)c1	-20	3	0	-2	nt	nt
Cc1cccc(-c2nc3s/c(=C\c4ccco4)c(=O)n3n2)c1	9	1	0	1	nt	nt
Cc1cnc(C)c(NC2CCCCNC2=O)n1 (stereo not drawn)	6	11	0	8.0*	2	0
CCCCC[C@H](O)/C=C/[C@H]1C(=O)C[C@H](O)[C@@H]1CCCCCCC(=O)O	18	nt	nt	9.7*	0	10
O=C(NCc1ccncc1)c1ccc(OC2CCN(C3CCSCC3)CC2)cc1	5	0	0	0	nt	nt
Cc1ccc(Nc2c(N)c(=O)oc3ccccc23)cc1	8	-10	0	17*	0	-5
COC(=O)CN1C(=O)S/C(=C/c2cc(Cl)cc(OC)c2O)C1=O	7	-4	0	5.2*	-1	-7
COc1ccc2c(c1)C(=O)c1cc(OC)ccc1-2	11	-13	0	-1	nt	nt
c1csc(-c2[nH]ncc2CNC2CCCCC2)c1	-3	3	0	5.1*	-1	-16
O=C(NCCCO)C(=O)NCC1OCCCN1S(=O)(=O)c1ccc(Cl)cc1 (stereo not drawn)	-3	-9	0	9.5*	0	-6
CN(C)c1nc2cc(F)ccc2cc1CN(Cc1ccco1)C(=O)c1cn2ccccc2n1	0	2	0	15*	0	7

High-throughput results from PubChem BioAssay.
